In the library only some 7% were active in any assay of this set; here they are far more common.
D3 ag – qHTS of D3 Dopamine Receptor Agonist: qHTS; hit rate 0.58% among 410,000; D3R DiscoveRx beta-arrestin cells, luminescence, 90 min; D(3) dopamine receptor (Homo sapiens), P35462; max activation, %; in the data active means max activation above about 30%
Target sequence (P35462 whole entry, looked up): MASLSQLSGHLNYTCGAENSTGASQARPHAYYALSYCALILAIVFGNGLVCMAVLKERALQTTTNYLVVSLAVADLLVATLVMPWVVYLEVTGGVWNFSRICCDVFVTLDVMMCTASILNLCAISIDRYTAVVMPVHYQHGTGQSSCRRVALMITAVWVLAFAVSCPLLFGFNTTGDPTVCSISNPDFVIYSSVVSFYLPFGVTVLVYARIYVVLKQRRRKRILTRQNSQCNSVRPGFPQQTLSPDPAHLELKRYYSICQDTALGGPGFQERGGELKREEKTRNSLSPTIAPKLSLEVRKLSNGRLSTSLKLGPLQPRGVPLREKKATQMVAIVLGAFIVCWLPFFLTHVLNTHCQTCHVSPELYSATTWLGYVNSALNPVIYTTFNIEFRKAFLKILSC
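Cells at 1500/well, incubated overnight, then treated with pinned compounds (dopamine as control) for 90 min at 37 degrees C. DiscoveRx reagent added for 30 - 60 minutes at room temperature; luminescence read.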
Integrin act MD – qHTS for Activators of Integrin-Mediated Alleviation for Muscular Dystrophy; AID 624291, 2012; alpha7betagal myoblasts, beta-gal FDG fluorescence, 48 h; hit rate 0.064% among 350,000; Potency, µM (highest dose often 38.3 µM), most hits filed as activators; further: nearly all actives have a fitted effect of over 60% in size
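Alpha7betagal+/- myoblasts (passage 13) were plated 16-24 hr, then exposed to compounds (1:260 dilution of DMSO stock) for 48 hours at 37C. After MPER lysis, β-galactosidase reporter activity was read as FDG fluorescence (ex 480/em 540) after 30 minutes.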
IL-1B inflam inh – qHTS for Inhibitors of Inflammasome Signaling: IL-1-beta AlphaLISA Primary Screen | THP-1 LPS/ATP IL-1B secretion, AlphaLISA, 16 h; hits give low values | activity change, % at 57.5 µM | hit rate 4.7% among 360,000; in the data active means activity change below about -50%; inconclusive means mostly about -30% to -49%
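Secreted IL-1B measured by AlphaLISA bead assay after 16 h compound exposure of THP-1 cells; compounds (final up to 57.5 uM) added 1 h before LPS (250 ng/mL) and ATP (1.25 mM) stimulation; lower signal means less secretion.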
D3 antag – qHTS of D3 Dopamine Receptor Antagonist: qHTS | D(3) dopamine receptor (Homo sapiens), P35462 | D3R cells, DiscoveRx beta-arrestin luminescence, antagonist mode; hits give low values | max response, negative = inhibition, % | hit rate 2.5% among 360,000 | AID 652054, 2013; in the data active means max response below about -50%; inconclusive means no clear call, values can overlap the other calls
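Cells plated overnight at 1500 cells/well, then exposed to library compounds with dopamine controls for 90 minutes at 37 degrees C. DiscoveRx reagent added for 30–60 minutes at room temperature; luminescence read, quantitative HTS format.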
ATXN viability – Viability Counterscreen for Primary qHTS for Inhibitors of ATXN expression. S2 cells (HEK-293 line with an ATXN2-luciferase reporter) viability, CellTiter-Fluor protease fluorescence, 24 h. Potency, µM (series often up to 56.7 µM), actives largely listed as cytotoxic. hit rate 0.49% among 400,000. AID 651635, 2014; further: nearly all actives have a fitted effect of over 40% in size
ATXN2 expr inh – Primary qHTS for Inhibitors of ATXN expression; Potency, µM (highest dose often 57 µM), usual class: inhibitors; HEK-293 ATXN2-luciferase reporter, luminescence, 24 h; hit rate 0.72% among 360,000; further: nearly all actives have a fitted effect of over 55% in size
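qHTS (up to 57 uM final) was run with 24 h compound exposure of reporter cells at 37 °C. Each well was multiplexed: SteadyGlo luminescence measured ATXN2-luciferase expression after a fluorogenic Gly-Phe-AFC viability readout (25 uM final).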
Large screens that a line does not name were inactive; ! = not active in a repeat. Unless noted, the call rests on the fitted dose curve; in most records, active means well fitted curve in the direction sought with a large enough effect; inconclusive means small, poorly fitted or top-dose-only effect, or another doubt; inactive means no such curve, though single readings can be large; an effect the other way counts as inactive or inconclusive.

Cc1cc(C)c2c(NC(=S)NC(=O)c3ccccc3)nn(C)c2n1	none (no result: ATXN2 expr inh)
COc1cccc(N/C=C(\C#N)c2ccc(OCCCF)cc2)c1	IL-1B inflam inh -51.8
Cc1[nH]c2ccccc2c1C(=O)CSc1nc2ncc(Cl)cc2[nH]1	D3 antag -60.8, ATXN2 expr inh inconclusive
O=C1C(=O)N(Cc2cccnc2)C(c2ccc(Br)cc2)/C1=C(\O)c1ccc2c(c1)OCCO2 (centres undefined)	none
Cc1c(CCC(=O)N[C@@H](C)C(=O)O)c(=O)oc2cc3oc4c(c3cc12)CCCC4	none (no result: ATXN2 expr inh)
CC(C)[C@H]1CN=C2N(C[C@H](C)NC(=O)CCC3CCCCC3)[C@H](Cc3ccc(O)cc3)CN21	D3 antag -94.0, ATXN viability inconclusive
CCC1(OC(=O)CN(C)C)C(=O)OCc2c1cc1n(c2=O)Cc2cc3c(N)cccc3nc2-1 (centres undefined)	IL-1B inflam inh -97.1, ATXN viability inconclusive, ATXN2 expr inh inconclusive
C=CCN1C(=O)/C(=C/c2ccc(OC(C)=O)c(OCC)c2[N+](=O)[O-])SC1=S	IL-1B inflam inh -75.8, ATXN2 expr inh inconclusive (no result: ATXN viability)
CC[C@@]1(O)C(=O)OCc2c1cc1n(c2=O)Cc2cc3cc(O)ccc3nc2-1	ATXN2 expr inh 0.0385µM (no result: D3 ag, Integrin act MD, IL-1B inflam inh, D3 antag, ATXN viability)
OC(c1ccc(F)cc1)c1nc(-c2cncnc2)cs1 (centres undefined)	IL-1B inflam inh -86.0 (no result: Integrin act MD)
CC(C)SCc1nc2ccccc2[nH]1	none
c1ccc(Nc2nc(N3CCCCC3)nc(N3CCNCC3)n2)cc1	IL-1B inflam inh -65, D3 antag inconclusive, ATXN2 expr inh inconclusive
Cc1ccc(S(=O)(=O)NCC(=O)N(CC(=O)NC2CCCC2)CC2CCCO2)cc1 (centres undefined)	none
CCCCCCCCCCOC(=O)Cn1c(COc2ccccc2C)[n+](C)c2ccccc21	IL-1B inflam inh -97, D3 antag inconclusive, ATXN viability inconclusive, ATXN2 expr inh 22µM
COc1ccc(C2=NN(C(=O)CN3CCCCC3)C(c3ccc(C)cc3)C2)cc1 (centres undefined)	IL-1B inflam inh -87.0
CCOc1ccccc1OCCCCN1CCCC1	D3 antag -63
COc1cccc(-n2c(C)cc(/C=C3/C(=N)N4C(=NC3=O)SN=C4S(C)(=O)=O)c2C)c1	none (no result: ATXN viability)
CCC(C)Sc1ccc(-c2nc3ccccn3c2NCc2ccccc2)cc1OC (centres undefined)	IL-1B inflam inh -74.3, ATXN viability inconclusive, ATXN2 expr inh inconclusive
COc1cccc(-c2nn(C)c3sc(C(=O)NCc4ccco4)cc23)c1	IL-1B inflam inh -55.6
CCCCCCCCCCOC(=O)Cn1c(COc2ccc(OC)cc2)[n+](C)c2ccccc21	IL-1B inflam inh -108!, D3 antag inconclusive, ATXN viability inconclusive, ATXN2 expr inh inconclusive
c1ccc(C2CCC(N3CCN(c4ccccc4)CC3)CC2)cc1 (centres undefined)	D3 antag -52.2
COc1ccc2nc(SCC(=O)N3CCN(c4ccc(F)cc4)CC3)c(C#N)cc2c1	D3 antag -57.7
C[C@@H](CN1C2=NC[C@H](C)N2C[C@H]1Cc1ccc(O)cc1)NC(=O)CCC1CCCCC1	D3 antag -66.3
COc1ccc(OC)c(-c2cc(C(=O)Nc3c(C)nn(Cc4ccc(Cl)cc4)c3C)no2)c1	D3 ag 41, IL-1B inflam inh -63
CC(C)O/C(=N/S(=O)(=O)c1ccc(Cl)cc1)c1ccccc1	none
COc1ccc(C2CC(c3ccccc3)=NN2c2ccc(C(N)=O)cc2)cc1 (centres undefined)	IL-1B inflam inh -54.5 (no result: ATXN viability)
CCN1C(=O)C(=Cc2cccc(OC)c2Oc2ccc([N+](=O)[O-])cc2[N+](=O)[O-])SC1=S	IL-1B inflam inh -95, D3 antag -70, ATXN viability 13µM, ATXN2 expr inh 22µM
CCCCC(=O)Nc1nnc(S(=O)(=O)N(CC)c2cc(C)cc(C)c2)s1	none (no result: Integrin act MD, IL-1B inflam inh, D3 antag, ATXN viability, ATXN2 expr inh)
Cc1ccc(-n2ncc3c(Nc4ccccc4C)ncnc32)cc1	none (no result: Integrin act MD, IL-1B inflam inh, D3 antag)
CC(CCCC(C)(C)O)NC(=O)c1cc(COc2ccc3ncccc3c2)on1 (centres undefined)	ATXN viability inconclusive
c1ccc2c(c1)ncn2CCCCOc1ccc2c(c1)CCC2	none
OC(CNCCc1ccc(C(F)(F)F)cc1)COc1ccc2ccccc2c1 (centres undefined)	IL-1B inflam inh -101, ATXN2 expr inh 28µM (no result: ATXN viability)
C[C@H]1COC(=O)[C@@H](Cc2ccc(F)cc2)C/C=C\C[C@H](CC(=O)NCCO)C(=O)N1	none
COc1cc(NS(=O)(=O)c2ccc(C)cc2)c2ncccc2c1	D3 antag -55.0, ATXN viability inconclusive, ATXN2 expr inh 4.47µM
